Assay [1] is described as follows: NCI Yeast Anticancer Drug Screen. Data for the rad50 strain (AID 155).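 Also: 0% = growth of vehicle-only cultures of the same strain.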 As to conditions: S. cerevisiae rad50 strain growth inhibition; at 50.0 µM; hits give high values. The method in brief:
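Compounds were tested on a yeast strain with an engineered DNA damage repair alteration; the reported value is growth inhibition normalised to vehicle treatment.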

A short description of assay [2]: NCI Yeast Anticancer Drug Screen. Data for the mec2-1 strain (AID 157). Particulars: S. cerevisiae mec2-1 strain, at 50.0 µM, hits give high values. The method in brief:
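Strain: mec2-1 (DNA repair/cell cycle alteration). Compound exposure, then growth measured; inhibition expressed relative to vehicle.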

Assay [3] is described as follows: NCI Yeast Anticancer Drug Screen. Data for the sgs1 mgt1 strain (AID 161).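 Also: 0% = growth of cultures given vehicle only.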 Particulars: S. cerevisiae sgs1 mgt1 strain, at 50.0 µM, hits give high values. The method in brief:
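Test agents were incubated with a DNA-repair-mutant yeast strain. Growth was then read and compared against vehicle-treated controls.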

The nature of assay [4]: NCI Yeast Anticancer Drug Screen. Data for the cln2 rad14 strain (AID 165).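 Also: 0% = growth equal to vehicle treated cultures.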 As to conditions: S. cerevisiae cln2 rad14 strain, at 50.0 µM, hits give high values. The method in brief:
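Compounds are applied to the cln2 rad14 yeast strain, and growth is then compared with that of vehicle-treated cultures to give inhibition.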

Assay [5] is described as follows: NCI Yeast Anticancer Drug Screen. Data for the bub3 strain (AID 167). Particulars: S. cerevisiae bub3 mutant strain, at 50.0 µM, hits give high values. In a few lines:
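Growth of a checkpoint-deficient yeast mutant is measured after compound exposure. Values represent inhibition relative to vehicle.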

A short description of assay [6]: NCI Yeast Anticancer Drug Screen. Data for the mlh1 rad18 strain (AID 175). As to conditions: S. cerevisiae mlh1 rad18 strain growth inhibition; at 50.0 µM; hits give high values. In a few lines: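 Read-out is yeast growth inhibition, calculated against vehicle-only controls. The compound was applied to a strain engineered with DNA damage repair alterations.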

Compounds without any hit were thinned out: in the full panel of roughly 79,000, 15% have a hit. Values without a mark were called inactive. Activity calls are given as the source filed them. Rule as the data show it: active = growth inhibition above about 70%; inactive = the rest.

Turning to `CC(=O)OC(C)c1cc2c(s1)C(=O)c1scc(C(C)OC(C)=O)c1C2=O` (stereo unspecified), the growth inhibition in assay [1] was 90.8% (active); in assay [2] it was 93.4% (active); in assay [3], 92.5% (active); in assay [4], 91.9% (active); in assay [5], 91.7% (active); in assay [6], 91.3% (active).

`C[C@H](CCC(=O)O)[C@H]1CC[C@H]2[C@@H]3CC[C@@H]4C[C@H](O)CC[C@]4(C)[C@H]3CC[C@]12C`: the growth inhibition is 40% in assay [1]; 31.4% in assay [2]; 10% in assay [3]; 0.75% in assay [4]; 25.8% in assay [5]; 23.6% in assay [6].

As to `Nc1ccccc1N=Cc1c(O)c2ccccc2oc1=O`, the growth inhibition was -8.55% in assay [1]; -11% in assay [2]; 2.7% in assay [3]; 4.05% in assay [4]; 4.25% in assay [5]; 8.2% in assay [6].

On to `CN(C)c1ccc(-c2ccncc2)cc1`, for which the growth inhibition in assay [1] was 21.6%; in assay [2], 15.2%; in assay [3] it was 18.9%; in assay [4], -11.8%; in assay [5], 17.4%; in assay [6] it was 17.2%.

`C=C(C)C(=O)OC1C(C(C)CCCO)=C(CO)CC2OC(=O)C(=C)C21` (stereo unspecified): the growth inhibition in assay [1] was -15.9%; in assay [2], -29.1%; in assay [3] it was -14.5%; in assay [4], -7.7%; in assay [5], -10.3%; in assay [6], -29.1%.

Turning to `Oc1ccccc1CNCCNCc1ccccc1O`, the growth inhibition in assay [1] was -12.2%; in assay [2], -14.1%; in assay [3], 1.6%; in assay [4], 17.6%; in assay [5] it was -4.5%; in assay [6], -36.2%.

Take `CCOC(=O)c1c(SCCO)n(-c2ccccc2)c(=S)n(-c2ccccc2)c1=O`: the growth inhibition was -22.7% in assay [1]; -25.2% in assay [2]; -22.7% in assay [3]; 1.75% in assay [4]; -13.3% in assay [5]; -19.4% in assay [6].

Take `Cc1cc2c(=O)c3ccc(Cl)cc3[nH]c2c(C(N)=O)c1C`: the growth inhibition was 22.2% in assay [1]; 7.4% in assay [2]; 14.5% in assay [3]; 26.3% in assay [4]; 6.6% in assay [5]; 13.3% in assay [6].

For `Cc1ccc(N2C(=O)CSC2=S)cc1C`, the growth inhibition in assay [1] is -1.7%; in assay [2], -15.7%; in assay [3] it was -30%; in assay [4] it was -38%; in assay [5], -29%; in assay [6] it was -9.5%.

For `c1ccc(N=C(Nc2ccccc2)N2CCCC2)cc1`, the growth inhibition in assay [1] is -33.2%; in assay [2], -13.6%; in assay [3] it was -28.1%; in assay [4], 5.7%; in assay [5], -19.8%; in assay [6], -19.4%.

As for `CCc1cc2c(ccc3ccccc32)c2c1CCC2`, the growth inhibition is -11.6% in assay [1]; -11.7% in assay [2]; -1.8% in assay [3]; -17.1% in assay [4]; 5.3% in assay [5]; 1.6% in assay [6].

With `Cc1c(F)cccc1NC(=O)OC(C)C`, the growth inhibition is 18.2% in assay [1]; -5.15% in assay [2]; -0.7% in assay [3]; -50.8% in assay [4]; 12.8% in assay [5]; 5.1% in assay [6].

Take `CCN(CC)c1ccc2c(c1)Oc1ccc(N(C(C)=O)c3ccccc3)cc1C21OC(=O)c2ccccc21` (stereo unspecified): the growth inhibition in assay [1] was 25.5%; in assay [2], 13.1%; in assay [3], 29.6%; in assay [4], 31%; in assay [5] it was 51.4%; in assay [6], 19.2%.

Regarding `C/C=C\C(=O)OC1CCC(C2CCCCC2)CC1` (stereo unspecified), the growth inhibition in assay [1] is 25.3%; in assay [2], 9.3%; in assay [3] it was 14.8%; in assay [4] it was 1.25%; in assay [5], 56.6%; in assay [6], -2.15%.

With `O=C(C[N+]12CN3CN(CN(C3)C1)C2)c1ccc(-c2ccccc2)cc1`, the growth inhibition in assay [1] was 65.7%; in assay [2], 34.2%; in assay [3] it was 53.2%; in assay [4] it was 21.1%; in assay [5], 39.2%; in assay [6], 45.6%.

On to `CCCCCNC(=O)C(C)O` (stereo unspecified), for which the growth inhibition in assay [1] was 5.6%; in assay [2], -8.3%; in assay [3] it was -9.7%; in assay [4] it was -30.5%; in assay [5], -2.2%; in assay [6], 14.6%.

As to `CCOC(=O)C(C)Oc1ccc(Cn2ccnn2)cc1` (stereo unspecified), the growth inhibition in assay [1] is -20.1%; in assay [2], -1.25%; in assay [3], 15.9%; in assay [4], -4.05%; in assay [5] it was 3.1%; in assay [6], 6.25%.

`CCC(COCC(CC)C(=O)O)C(=O)O` (stereo unspecified): the growth inhibition in assay [1] is 11.3%; in assay [2], 1.1%; in assay [3], 18.6%; in assay [4], 19.1%; in assay [5] it was 12.7%; in assay [6], 15.2%.

On to `NC(=O)CCCCCCCC(=O)O`, for which the growth inhibition in assay [1] is -0.9%; in assay [2], -5.7%; in assay [3], -13.4%; in assay [4], 1.45%; in assay [5], -10.6%; in assay [6], -22.9%.

`CCOC(=O)/C=C/SCCC(=O)OC`: the growth inhibition in assay [1] was 37.3%; in assay [2] it was 21.9%; in assay [3] it was 7.9%; in assay [4], 12.4%; in assay [5], 15%; in assay [6] it was 40.8%.

With `CC(C)NC(=O)OCCN=c1c2ccccc2ccc2ccccc12`, the growth inhibition is 53.3% in assay [1]; 49.8% in assay [2]; 65.9% in assay [3]; 22.7% in assay [4]; 60.1% in assay [5]; 38.9% in assay [6].

These data come from PubChem BioAssay (NCI).
